# Among all 93,000 compounds or so, about 500 (0.54%) were called active. What follows is part of a selection rich in actives, with near analogues and random picks from the rest. Unmarked numbers belong to inactive results.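 Rule for the calls: active = primary inhibition of 50% or more at 10 µM, then 40% or more on retest; inactive = the rest.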
# Molecular target: Integrin beta-2 (Homo sapiens) + Integrin alpha-M (Homo sapiens) (UniProt P05107+P11215)
# Experiment: inhibitors of CD11b/CD18 adhesion to fibrinogen, primary screen, K562 cells, luminescence (AID 1497)
# Conditions: ATPlite luminescence, at 10 µM, hits give high values, Mn2+ added to activate the integrin
# Chain of Integrin beta-2 (Homo sapiens) + Integrin alpha-M (Homo sapiens) (P05107 whole entry, looked up, other chains not shown): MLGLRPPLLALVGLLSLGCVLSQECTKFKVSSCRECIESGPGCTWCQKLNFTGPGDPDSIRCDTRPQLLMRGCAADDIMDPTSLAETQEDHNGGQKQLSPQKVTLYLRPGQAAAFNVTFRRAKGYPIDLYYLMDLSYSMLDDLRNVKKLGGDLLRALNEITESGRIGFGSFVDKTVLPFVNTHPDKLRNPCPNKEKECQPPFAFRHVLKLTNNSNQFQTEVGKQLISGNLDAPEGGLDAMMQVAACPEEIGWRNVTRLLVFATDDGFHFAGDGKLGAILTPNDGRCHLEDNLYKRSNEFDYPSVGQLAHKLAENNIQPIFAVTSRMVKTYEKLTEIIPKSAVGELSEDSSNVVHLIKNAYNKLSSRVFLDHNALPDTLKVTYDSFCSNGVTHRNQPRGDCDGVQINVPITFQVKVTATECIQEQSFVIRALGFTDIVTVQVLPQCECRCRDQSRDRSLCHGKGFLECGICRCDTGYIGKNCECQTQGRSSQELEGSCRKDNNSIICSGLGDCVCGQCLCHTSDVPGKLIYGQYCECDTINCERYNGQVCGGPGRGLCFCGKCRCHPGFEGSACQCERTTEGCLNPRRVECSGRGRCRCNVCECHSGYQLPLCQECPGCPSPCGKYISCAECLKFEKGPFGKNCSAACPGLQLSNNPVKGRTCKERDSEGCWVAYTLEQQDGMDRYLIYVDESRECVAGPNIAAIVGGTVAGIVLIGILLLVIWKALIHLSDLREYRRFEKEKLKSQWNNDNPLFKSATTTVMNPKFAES
row,Compound,inhibition
1,O=C(CC(O)(C(F)(F)F)C(F)(F)F)Nc1ccc(Cl)c(Cl)c1,89.5% (active)
2,O=C(CCCCCNC(=O)c1ccccc1)N/N=C/c1ccccc1,9.3%
3,Cc1ccc2nc(SCc3cn4c(C)cc(C)nc4n3)[nH]c2c1,-5.6%
4,Cc1ccc(NC(=S)NC(=O)/C=C/c2ccc(Cl)cc2)cc1,7.2%
5,Nc1nnc(SCC(=O)Nc2ccc3nc(SCC(=O)Nc4ccccc4)sc3c2)s1,74%
6,Cc1c(C(=O)NCCN2C(=O)S/C(=C\c3cccs3)C2=O)cccc1[N+](=O)[O-],7%
7,CCc1nnc(NC(=O)C2CC(=O)N(c3ccc4c(c3)OCCO4)C2)s1 (stereo not given),12.3%
8,Cc1cccc(-n2c(C)cc(/C=N\NC(=O)c3cccs3)c2C)c1,37.3%
9,CCCC/C(C)=N/NC(=O)NC1CCCCC1,5.3%
10,Cc1csc(=Nc2ccccc2)n1CCO,-4.3%
11,N/C(=N\OC(=O)Nc1ccc(Cl)c(Cl)c1)c1ncc(C(F)(F)F)cc1Cl,-4.4%
12,CC(C)N1C(=O)N(c2ccccc2)C(C)(O)CC1(C)C (stereo not given),-10.1%
13,CCCCCCc1cc2cc(-c3nnc(-c4ccccc4)o3)c(=O)oc2cc1O,94% (active)
14,COC(=O)c1c(C)oc2ccc(N(C(=O)Oc3ccccc3)S(=O)(=O)c3ccccc3)cc12,2.5%
15,CCCCn1c(=O)c(CCC(=O)OCC(=O)Nc2ccc(C)c(Cl)c2)nc2ccccc21,6.4%
16,CCc1nc(C)cn1S(=O)(=O)c1cc(OC)c(C)cc1C,51.2% (active)
17,Cc1nc2ccccc2cc1OCc1ccc(F)cc1,98.8% (active)
18,CCOC(=O)CSC1=C(C#N)C(c2ccco2)C(C(=O)OCc2ccccc2)=C(C)N1 (stereo not given),34.5%
19,Fc1ccc2[nH]c3c(N4CCN(Cc5ccc6c(c5)OCO6)CC4)ncnc3c2c1,103% (active)
20,O=c1c(Cl)c(NCc2ccc(F)cc2Cl)cnn1C12CC3CC(CC(C3)C1)C2,-4%

row,Compound,inhibition
1,CCCn1c(N)c(C(=O)CSc2nnc(-c3cccnc3)n2-c2ccc(C)cc2C)c(=O)[nH]c1=O,-8.1%
2,O=C(COC(=O)c1ccc(Cl)nc1)NCc1ccc2c(c1)OCO2,4.3%
3,CCOC(=O)c1csc(NC(=O)Nc2cccc(OC)c2)n1,-1.6%
4,COC(=O)C(NC(=O)c1ccc(OC)cc1)(Nc1ncc(S(=O)(=O)c2ccc([N+](=O)[O-])cc2)s1)C(F)(F)F (stereo not given),47.7%
5,Cc1nc2ccccc2cc1O,20.1%
6,Cc1nc(C)c(-c2csc(NCCc3ccccc3)n2)s1,89.8% (active)
7,O=S(=O)(Nc1ccc(Oc2ncccn2)c(Cl)c1)c1ccc(F)cc1,-21.1%
8,Cc1ccc(S(=O)(=O)Nc2nc3ccccc3nc2N2CCc3ccccc3C2)cc1,71.6%
9,CCOc1cccc(C(=O)Nc2cccnc2)c1,-2.2%
10,Cc1nnc(NC(=O)Cn2c(=O)sc3ccccc32)s1,-2.7%
11,CCC(=O)Nc1ccc2c(c1)nc(CCN1CCN(C)CC1)n2C,3.3%
12,Cc1ccc(NC(=O)CC2C(=O)N(Cc3ccccc3)C(=S)N2NC(=O)c2cccc(F)c2)c(C)c1 (stereo not given),1.5%
13,CCc1ccc2oc(-c3ccc(N)cc3)nc2c1,62.3% (active)
14,COCCCNC(=O)Cn1cc(/C=C(\C#N)C(=O)N2CCN(c3ccccc3)CC2)c2ccccc21,21.8%
15,CCn1c(SCC(=O)Nc2ccc(C)cc2)nc2nc3c(cc2c1=O)CCCC3,2.8%
16,Cc1cc(C)c(NC(=S)N2CCCC2C(=O)O)c(C)c1 (stereo not given),-8.3%
17,COC(=O)c1ccc(C(=O)OC)c(NC(=S)N2CCN(c3cc(Cl)ccc3C)CC2)c1,5.6%
18,CC(C)(C)OC(=O)N/N=C/c1ccc(C(=O)O)cc1,-1.8%
19,Fc1ccc2[nH]c3c(N4CCSCC4)ncnc3c2c1,81.7% (active)
20,Cc1ccc(S(=O)(=O)NCc2csc(C)n2)c(C)c1,-9%

row,Compound,inhibition
1,CCOC(=O)CSC1=C(C#N)C(c2sccc2C)CC(=O)N1 (stereo not given),56.1% (active)
2,Cc1ccc(N/N=C2\COC(C)(C)CC2=O)cc1,4.6%
3,Cc1ccc(-n2c(C)cc(C(=O)CSc3nnc4ccccn34)c2C)cc1,23.4%
4,Cc1ccccc1NC(=O)CSC1=NCCN1,-19.9%
5,COC(=O)c1cc(Cl)c(NC(=O)c2ccco2)cc1OC,-6%
6,CC(C)COP(=O)(c1ccc(N(C)C)cc1)C(Nc1ccccc1)c1cccnc1 (stereo not given),-5.3%
7,Cc1ccc(C)c(NC(CC(=O)c2ccccc2)C(=O)OCC(=O)c2cccs2)c1 (stereo not given),2.1%
8,CC1CCN(c2ccc(C(=O)NCc3ccc4c(c3)OCO4)cc2[N+](=O)[O-])CC1,6.9%
9,Cc1ccc(S(=O)(=O)C2C(=O)NC3(C)CC2c2ccccc2O3)cc1 (stereo not given),19.1%
10,O=[N+]([O-])c1ccc(N2CCN(S(=O)(=O)c3ccccc3)CC2)cc1N1CCc2ccccc2C1,-22.4%
11,OCC(CO)(CO)NCc1ccc(-c2ccccc2)cc1,3.8%
12,COc1ccc(Cl)cc1NC(=O)[C@@H]1CCCN1C(=O)c1cccs1,-14.3%
13,Cc1cc(Br)ccc1SCC(=O)OCC(=O)NCc1ccc2c(c1)OCO2,10.7%
14,O=C(NC(Nc1nc2ccc([N+](=O)[O-])cc2s1)(C(F)(F)F)C(F)(F)F)c1ccccc1,93.8% (active)
15,COc1ccc(NS(=O)(=O)c2ccc(NC(=S)NC(=O)/C=C/c3ccc(C)cc3)cc2)nn1,-15%
16,COc1ccc(CCNC(=O)CSc2nc(-c3ccc(OC)c(OC)c3)ccc2C#N)cc1,18.5%
17,CC(C)(C)NC(=O)COC(=O)c1cc(Br)ccc1Cl,12.8%
18,Cc1cc([N+](=O)[O-])ccc1NC(=O)C1CCCO1 (stereo not given),24.2%
19,COC(=O)c1ccc(NC(=O)CSc2nncc3ccc(OC)c(OC)c23)cc1,-5.7%
20,CC(Sc1nc2cc(Cl)ccc2s1)C(=O)Nc1ccc2c(c1)OCO2 (stereo not given),82.9%

# Source: PubChem BioAssay AID1497 (Sanford-Burnham Center for Chemical Genomics, 2009)
